Bioassay records from PubChem.
Sampled rows, rich in hits. Any-hit rate of the full collection: about 21%.
MRP1 act: activators of MRP-1; viability increase, % at 10 µM; actives 0.61% (n = 140,000); H69AR cells + doxorubicin, viability rescue, CellTiter-Glo;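 active = viability gain under doxorubicin at or above a set limit, the compound median plus 3 SD, cut at about 4.7% in these data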;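 also: MRP-1 overexpressing cells given doxorubicin 25 µM after compound pretreatment; 18-22 h compound pretreatment then 72 h with doxorubicin before readout; 0% = doxorubicin-only wells and 100% = vehicle-treated cells without doxorubicin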
CYP2C9 inhib: human CYP2C9 inhibition. P11712. CYP2C9 Supersomes, luciferin-H conversion, luminescence. inhibition, % at 5 µM. actives 20% (n = 96,000);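 active = blocking of liver enzyme CYP2C9 beyond about 50% at 5 µM, limit read from the data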
MRP resist rev: compounds reversing MRP-mediated drug resistance; H69AR cells + 2 uM doxorubicin, CellTiter-Glo, 72 h; differential viability (reversal), % at 10 µM; actives 0.04% (n = 85,000); AID 602;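 active = viability drop by adding the cancer drug above about 55%, with treated viability meeting a 40% cutoff, limit read from the data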;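 also: viability without doxorubicin minus viability with 2 µM doxorubicin for each compound; larger differential means the compound sensitizes cells more to doxorubicin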
CYP2C9 act: increases human cytochrome P450 2C9 activity | actives 1.4% (n = 96,000) | activation factor at 5 µM | AID 1024 | recombinant CYP2C9, luciferin-H conversion, luminescence; hits give high values; factor 1 = untreated enzyme, 0 = blocked;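 active = activation factor of 2 or more for CYP2C9 at a 5 µM dose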;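 also: 0 = sulfaphenazole-blocked wells and 1 = vehicle-only wells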
CYP2C19 inh: inhibitors of human CYP2C19; CYP2C19 Supersomes, luciferin-H EGE luminescence, 30 min; P33261; inhibition, % at 5 µM; actives 21% (n = 96,000);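 active = CYP2C19 inhibition above a set limit at 5 µM in the primary screen, cut at about 50% in these data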;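 also: plate controls were negative control wells for no effect and 2.5 mM tranylcypromine positive control for full effect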
Target sequence (P33261 whole entry, looked up): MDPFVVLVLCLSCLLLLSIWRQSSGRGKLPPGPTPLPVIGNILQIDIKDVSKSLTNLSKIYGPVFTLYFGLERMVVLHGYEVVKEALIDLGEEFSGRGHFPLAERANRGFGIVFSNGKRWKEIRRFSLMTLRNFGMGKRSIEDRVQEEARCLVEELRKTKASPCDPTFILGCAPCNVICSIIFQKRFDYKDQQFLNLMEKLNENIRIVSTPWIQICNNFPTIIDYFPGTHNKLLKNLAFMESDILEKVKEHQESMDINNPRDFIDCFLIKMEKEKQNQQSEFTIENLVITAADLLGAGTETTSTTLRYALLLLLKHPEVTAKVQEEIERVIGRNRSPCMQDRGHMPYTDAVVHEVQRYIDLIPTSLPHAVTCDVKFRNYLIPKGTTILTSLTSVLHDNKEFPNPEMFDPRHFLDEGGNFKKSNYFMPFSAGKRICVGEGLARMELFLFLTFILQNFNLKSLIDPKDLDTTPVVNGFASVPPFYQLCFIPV
CYP2C19 act: increases human CYP2C19 enzyme activity | P33261 | recombinant CYP2C19, luciferin-H EGE luminescence; hits give high values; 0 = fully inhibited enzyme, 1 = untreated enzyme | activation factor at 5 µM | 96,000 tested, under 10 active;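 active = activation factor of at least 2 at 5 µM in the primary screen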;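 also: 0 = wells with 2.5 mM tranylcypromine and 1 = vehicle-only wells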
* marks the source's active call; other numbers are inactive results; / = no result shown.

SMILES	MRP1 act	CYP2C9 inhib	MRP resist rev	CYP2C9 act	CYP2C19 inh	CYP2C19 act
CCC(OC(=O)c1cc2sccc2n1C)C(=O)NCc1ccco1 (centres undefined)	-1	72*	-5	0.3	54*	0.5
Cc1cc(C)nc(-n2nc(C)cc2Nc2ccccc2)n1	-1	-1	3	1	10	0.9
CCOC(=O)Cn1nc(-c2ccc(C)cc2)ccc1=O	-1	52*	-3	0.5	49	0.5
CCOC(=O)C1=C(c2ccccc2)NC(SCC(=O)NC2CCCCC2)=C(C#N)C1c1ccco1 (centres undefined)	-3	61*	1	0.4	30	0.7
Cn1c(=O)c2c(nc(NCCc3ccccc3)n2Cc2ccc(F)cc2)n(C)c1=O	0	47	13	0.5	39	0.6
O=C(NCCN1CCOCC1)c1cc(S(=O)(=O)NCCCN2CCCC2=O)ccc1Cl	-2	-33	5	1.3	-24	1.2
O=C1C(=O)N(c2cccc(Cl)c2)C(c2ccccc2[N+](=O)[O-])/C1=C(\O)c1ccccc1 (centres undefined)	-3	86*	/	0.1	10	0.9
O=c1c2ccccc2nc(N2CCN(c3ccccc3)CC2)n1Cc1ccccc1	-2	71*	0	0.3	30	0.7
CC(C)CNC(=O)c1c(N)n(/N=C/c2ccccn2)c2nc3ccccc3nc12	5.1*	12	35	0.9	-1	1
CCCc1nc(SCc2cccnc2)c2c(=O)n(C)c(=O)n(C)c2n1	0	90*	/	0.1	100*	0
COC(=O)c1ccc(C2C(C(=O)Nc3ccc(C)cc3C)=C(C)Nc3ncnn32)cc1 (centres undefined)	-3	25	10	0.7	62*	0.4
CCOC(=O)N1CCC(n2c(SCC(=O)OCc3ccccc3)nc3ccsc3c2=O)CC1	0	47	28	0.5	38	0.6
COC(=O)C1C/C(=N\NS(=O)(=O)c2ccc(C)cc2)c2ccsc2C1 (centres undefined)	1	/	/	/	/	/
O=C(Cn1nnc(-c2cccc(C(F)(F)F)c2)n1)N1CCOCC1	-2	-230	15	3.3*	-1	1
Cc1cc(Cl)ccc1OCC(=O)NCCOc1nc(N2CCCCC2)nc(N2CCOCC2)n1	-3	24	3	0.8	9	0.9
O=C1N2CN(C(c3ccccc3)c3ccccc3)CN=C2SC1(CO)CO	-4	2	49	1	8	0.9
CCN(CC)c1ccc(NC(=O)c2cnccn2)cc1S(=O)(=O)Nc1ccc(OC)cc1	-2	/	/	/	/	/
Cc1cccc(Oc2nc(-c3ccccc3)cc(C)c2S(C)(=O)=O)c1C	-1	93*	-16	0.1	63*	0.4
Clc1ccc2[nH]c3c(c2c1)CCc1cn[nH]c1-3	-5	55*	-31	0.5	18	0.8
CC1CCN(C(=O)CSc2nc3ccccc3c(=O)n2Cc2ccc3c(c2)OCO3)CC1	-1	67*	-10	0.3	62*	0.4
COc1ccc(CNC(=O)C(OC(=O)c2ccco2)c2ccc(OC)cc2)cc1 (centres undefined)	-2	/	22	/	/	/
O=C(NCc1ccncc1)Nc1ccc(F)cc1	-1	79*	6	0.2	92*	0.1
CS(=O)(=O)N(CC(=O)N1CCN(c2cccc(Cl)c2)CC1)c1cccc(F)c1	1	-1	3	1	-5	1
CC1(C)Cc2c(c(-c3ccccc3)nc(N3CCCC3)c2C(N)=O)CO1	-1	-12	-5	1.1	-11	1.1
CCOC(=O)c1cn(CC)c2ccc(Br)cc2c1=O	0	-96	18	2*	6	0.9
SMILES	MRP1 act	CYP2C9 inhib	MRP resist rev	CYP2C9 act	CYP2C19 inh	CYP2C19 act
O=C1c2ccccc2CN1CCNS(=O)(=O)c1ccc2ccccc2c1	-1	-154	-28	2.5*	30	0.7
COc1ccccc1N1CCN(S(=O)(=O)c2ccccc2F)CC1	1	64*	1	0.4	64*	0.4
COc1ccc(CN(CCO)CCO)cc1[N+](=O)[O-]	-1	/	/	/	/	/
C=CCNC(=O)NC(=O)COC(=O)/C(C#N)=C/c1cc(C)n(CCC(C)C)c1C	0	2	2	1	-2	1
Cc1ccc(-c2nc3ccccn3c2Nc2ccccc2)o1	-1	/	/	/	/	/
CCC(=O)N/N=C(\C)CC(=O)Nc1ccc(Cl)cc1	-2	/	/	/	/	/
O=C(Nc1cccc2cccnc12)c1ccc(Br)o1	-5	-119	-22	2.2*	15	0.8
COc1ccc(C(=O)N/N=C/c2ccc(OC)c(OS(=O)(=O)c3ccccc3)c2)cc1	-3	/	/	/	/	/
c1coc(-c2nc3c([nH]2)CCc2nonc2-3)c1	0	-8	-2	1.1	-18	1.2
Clc1ccc(CNCCC2=CCCCC2)cc1	-3	22	/	0.8	100*	0
O=C(Nc1ccccc1C(=O)N/N=C/c1ccco1)c1ccc(F)cc1	-2	/	/	/	/	/
CCOc1ccc(Cl)cc1S(=O)(=O)n1cnc2ccccc21	-4	19	-35	0.8	95*	0
CCOC(=O)c1c(NC(=O)CC2SC(N)=NC2=O)sc2c1CCCC2 (centres undefined)	-4	64*	/	0.4	18	0.8
COc1cc(C(=O)NC(c2ccccc2)c2ccccc2)cc(Cl)c1OC	2	/	/	/	/	/
COc1ccc(/C=C2\C(=O)NCC(=O)N2Cc2ccccc2)cc1	-6	53*	/	0.5	65*	0.4
CCOc1ccc(CC(=O)N2N=C(C)CC2(O)C(F)(F)F)cc1 (centres undefined)	-2	/	/	/	/	/
O=C(OCC1OC(n2cnc3c(N(C(=O)c4ccccc4)C(=O)c4ccccc4)ncnc32)C(O)C1F)c1ccccc1 (centres undefined)	-6	94*	-5	0.1	80*	0.2
CC(=O)N1c2ccccc2C2(O)N=C(C)SC12 (centres undefined)	-3	/	/	/	/	/
Cn1c(Cn2c(=O)sc3ccccc32)nnc1SCC(=O)N1CCN(c2ccccc2)CC1	-1	/	8	/	/	/
CCOc1ccc2cc(S(=O)(=O)N3CCOCC3)ccc2c1	-3	24	-5	0.8	1	1
CCOC(=O)C1CCN(c2c(NC3CCCCCCC3)c(=O)c2=O)CC1	-2	13	3	0.9	8	0.9
COCC(C)NC(=O)c1cc(-c2ccc(O)cc2)on1 (centres undefined)	-1	-138	-3	2.4*	11	0.9
CS(=O)(=O)N1CCCC(C(=O)NCCCN2CCOCC2)C1 (centres undefined)	1	-1	7	1	-2	1
Cc1ccc(SCCNS(C)(=O)=O)cc1	0	21	-13	0.8	19	0.8
O=C(CSc1nc2c(cnn2-c2ccc(F)cc2)c(=O)[nH]1)N1CCCc2ccccc21	-4	28	-4	0.7	-2	1
SMILES	MRP1 act	CYP2C9 inhib	MRP resist rev	CYP2C9 act	CYP2C19 inh	CYP2C19 act
CCc1nc2ccccc2c(C(=O)OCC(=O)NCc2ccco2)c1C	-2	47	-1	0.5	56*	0.4
CC(SCc1ccccc1)C(=O)N/N=C/c1cccs1 (centres undefined)	-2	/	/	/	/	/
O=C(NCCNc1ccc([N+](=O)[O-])cc1)c1cccc(Br)c1	1	/	/	/	/	/
Cc1noc(C)c1S(=O)(=O)N1CCN(c2ccccc2)CC1	0	69*	19	0.3	80*	0.2
CCC(C)NC(=O)C1CN(S(=O)(=O)c2ccccc2)CCN1S(=O)(=O)c1ccccc1 (centres undefined)	1	23	-24	0.8	66*	0.3
O=C(NC1CCS(=O)(=O)C1)c1ccc(-c2ccc(Br)cc2)o1 (centres undefined)	-2	9	3	0.9	22	0.8
